# In PubChem BioAssay (NCATS):
# “And” between values parts separate entries of the source, which are not always exact repeats. Equal values may be shown once. Inconclusive results are not listed. A call without a number means that no potency is given here. The source made the active and inactive calls. Unless noted, calls come from the whole dose curve; as a rule, active = well fitted inhibition curve with a large enough effect; inconclusive = small, poorly fitted or top-dose-only effect; inactive = flat fitted curve, though single readings scatter.
# Assays:
# [1] = biological target: Ubiquitin carboxyl-terminal hydrolase 1 (Homo sapiens) (UniProt O94782); test: Inhibitors of USP1/UAF1: Pilot qHTS (AID 504865); note: nearly all actives have a fitted effect of over 35% in size; note: potency is the fitted concentration of half-maximal effect
# Sequence of Ubiquitin carboxyl-terminal hydrolase 1 (Homo sapiens) (O94782 whole entry, looked up): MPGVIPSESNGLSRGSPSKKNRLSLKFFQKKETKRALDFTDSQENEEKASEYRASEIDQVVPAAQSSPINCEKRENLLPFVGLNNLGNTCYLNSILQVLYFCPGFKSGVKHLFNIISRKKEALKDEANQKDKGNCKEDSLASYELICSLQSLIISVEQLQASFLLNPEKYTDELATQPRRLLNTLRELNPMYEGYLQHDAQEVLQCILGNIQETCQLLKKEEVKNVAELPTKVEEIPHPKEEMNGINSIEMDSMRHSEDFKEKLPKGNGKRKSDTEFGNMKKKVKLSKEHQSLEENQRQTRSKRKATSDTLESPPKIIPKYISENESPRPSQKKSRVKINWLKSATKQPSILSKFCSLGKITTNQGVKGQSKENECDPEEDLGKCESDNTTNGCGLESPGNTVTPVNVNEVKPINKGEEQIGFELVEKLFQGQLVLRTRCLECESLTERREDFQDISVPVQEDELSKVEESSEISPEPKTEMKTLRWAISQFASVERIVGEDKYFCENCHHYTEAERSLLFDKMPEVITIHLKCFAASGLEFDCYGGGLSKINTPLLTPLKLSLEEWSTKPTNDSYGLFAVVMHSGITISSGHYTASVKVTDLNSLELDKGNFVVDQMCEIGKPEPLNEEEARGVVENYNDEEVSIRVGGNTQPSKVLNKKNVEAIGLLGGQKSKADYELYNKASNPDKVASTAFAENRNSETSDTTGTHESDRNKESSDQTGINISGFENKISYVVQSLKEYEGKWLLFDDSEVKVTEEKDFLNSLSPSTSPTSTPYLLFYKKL
# Procedure, shortened: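 1nM USP1/UAF1 + cpd, 15 min RT; start w/ Ub-Rho 150nM final; kinetic FL 480/540 nm, 6 reads q60 s. Buffer 50mM HEPES pH 7.8, 0.5mM EDTA, 1mM TCEP, 0.01% Tween-20, 0.1 mg/ml BSA.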
# [2] = biological target: Bile acid receptor (Homo sapiens) (UniProt Q96RI1); test: qHTS assay for small molecule antagonists of farnesoid X receptor signaling (AID 588526; calls by dose curve)
# Sequence of Bile acid receptor (Homo sapiens) (Q96RI1 whole entry, looked up): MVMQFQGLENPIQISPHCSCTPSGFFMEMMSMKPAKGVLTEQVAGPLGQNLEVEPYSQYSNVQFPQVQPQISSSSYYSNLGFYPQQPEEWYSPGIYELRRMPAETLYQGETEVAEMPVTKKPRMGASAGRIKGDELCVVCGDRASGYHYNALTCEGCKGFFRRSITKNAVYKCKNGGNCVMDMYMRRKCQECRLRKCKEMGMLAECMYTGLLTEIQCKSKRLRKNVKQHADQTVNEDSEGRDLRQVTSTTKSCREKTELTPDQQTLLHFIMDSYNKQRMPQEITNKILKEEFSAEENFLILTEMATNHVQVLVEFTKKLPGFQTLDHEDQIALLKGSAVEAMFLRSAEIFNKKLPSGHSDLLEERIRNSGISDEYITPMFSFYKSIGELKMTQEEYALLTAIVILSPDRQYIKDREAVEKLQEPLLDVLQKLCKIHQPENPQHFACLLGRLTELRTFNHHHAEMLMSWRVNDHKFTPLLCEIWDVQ
# Procedure, shortened: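 Antagonist mode: titrated compounds tested against chenodeoxycholic acid stimulation (normalized to 50 uM CDCA and DMSO) in GeneBLAzer HEK293T cells for 16 h. Beta-lactamase read by CCF4 fluorescence; IC50 from Hill fits.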
# [3] = biological target: Glucocorticoid receptor (Homo sapiens) (UniProt P04150); test: qHTS assay for small molecule agonists of glucocorticoid receptor signaling (AID 588532; active = well fitted curve in the direction sought with a large enough effect in the signal ratio, with a control signal flat; the % refers to the signal ratio); details: HeLa MMTV-bla, beta-lactamase ratio, agonist, 18 h; stronger effect = higher value; percent of dexamethasone control, DMSO zero
# Sequence of Glucocorticoid receptor (Homo sapiens) (P04150 whole entry, looked up): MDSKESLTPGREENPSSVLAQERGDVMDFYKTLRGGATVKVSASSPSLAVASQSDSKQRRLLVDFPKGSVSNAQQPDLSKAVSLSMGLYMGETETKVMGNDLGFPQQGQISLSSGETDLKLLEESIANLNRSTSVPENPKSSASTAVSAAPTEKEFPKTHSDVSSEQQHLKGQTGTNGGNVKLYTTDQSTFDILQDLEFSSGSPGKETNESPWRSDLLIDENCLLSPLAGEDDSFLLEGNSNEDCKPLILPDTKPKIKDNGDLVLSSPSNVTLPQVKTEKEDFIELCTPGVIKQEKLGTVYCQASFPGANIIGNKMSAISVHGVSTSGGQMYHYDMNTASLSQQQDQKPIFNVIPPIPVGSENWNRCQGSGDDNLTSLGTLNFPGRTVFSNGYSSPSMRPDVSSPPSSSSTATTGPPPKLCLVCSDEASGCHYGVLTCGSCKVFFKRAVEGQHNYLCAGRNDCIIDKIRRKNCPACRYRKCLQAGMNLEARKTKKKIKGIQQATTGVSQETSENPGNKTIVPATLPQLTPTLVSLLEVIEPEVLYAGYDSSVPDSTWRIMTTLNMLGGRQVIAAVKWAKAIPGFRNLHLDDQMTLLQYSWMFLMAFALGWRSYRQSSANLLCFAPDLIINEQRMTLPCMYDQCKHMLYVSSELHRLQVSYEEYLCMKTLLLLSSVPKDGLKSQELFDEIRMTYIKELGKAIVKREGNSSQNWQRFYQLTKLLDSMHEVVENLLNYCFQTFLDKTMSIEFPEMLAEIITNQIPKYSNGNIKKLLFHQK
# Procedure, shortened: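 MMTV-bla HeLa beta-lactamase reporter cells in 1% charcoal/dextran FBS medium, compounds up to 92 uM for 18 h at 37 C, CCF4 readout; normalized to 0.1 uM dexamethasone (100%), EC50 and efficacy from Hill fits.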
# [4] = biological target: Glucocorticoid receptor (Homo sapiens) (UniProt P04150); test: qHTS assay for small molecule antagonists of glucocorticoid receptor signaling (AID 588533; active = well fitted inhibition curve with a large enough effect in the signal ratio, with a control signal flat, not every such curve was filed as active; the % refers to the signal ratio;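 note: cells stimulated with 2 nM dexamethasone as agonist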)
# Procedure, shortened: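 Antagonist-mode qHTS: compound titrations added to GRE-bla HeLa cells, then dexamethasone 2 nM final; 18 h, 37 C. CCF4 FRET fluorescence normalized to dexamethasone and DMSO; IC50 from Hill fit.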
# [5] = biological target: Vitamin D3 receptor (Homo sapiens) (UniProt P11473); test: qHTS assay for small molecule agonists of vitamin D receptor signaling (AID 588543; calls by dose curve)
# Procedure, shortened: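 β-lactamase reporter, VDR-UAS-bla HEK293T, agonist mode. Cells plated 5 h at 37 °C, compound titration 16 h at 37 °C, CCF4 dye 2 h RT, ratio 460/530 nm. Hill fit → EC50, efficacy vs 50 nM 1α,25-(OH)2D3.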
# [6] = biological target: DNA dC->dU-editing enzyme APOBEC-3G (Homo sapiens) (UniProt Q9HC16); test: qHTS for inhibitors of Vif-A3G interactions: Validation (AID 588379)
# Sequence of DNA dC->dU-editing enzyme APOBEC-3G (Homo sapiens) (Q9HC16 whole entry, looked up): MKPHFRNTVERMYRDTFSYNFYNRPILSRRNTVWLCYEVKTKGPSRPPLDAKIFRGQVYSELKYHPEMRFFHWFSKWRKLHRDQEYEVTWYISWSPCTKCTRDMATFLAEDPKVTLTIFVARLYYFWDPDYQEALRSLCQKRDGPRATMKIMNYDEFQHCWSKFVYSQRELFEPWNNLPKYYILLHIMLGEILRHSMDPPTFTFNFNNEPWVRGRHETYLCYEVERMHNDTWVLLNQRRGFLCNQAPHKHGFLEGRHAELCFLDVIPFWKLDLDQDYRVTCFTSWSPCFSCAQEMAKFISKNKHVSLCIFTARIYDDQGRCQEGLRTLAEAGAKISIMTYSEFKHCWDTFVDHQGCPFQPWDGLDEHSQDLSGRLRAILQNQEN
# Procedure, shortened: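 HeLa cells stably expressing Vif and A3G-eYFP, 700 cells/well, incubated overnight at 37 deg C, then exposed to compound overnight at 37 deg C. Inhibition of Vif-mediated degradation read as increased yellow fluorescence (Ex 488/Em 500-530) by laser-scanning cytometry.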
# [7] = qHTS assay for small molecule antagonists of peroxisome proliferator-activated receptor delta signaling (AID 588535; active = well fitted inhibition curve with a large enough effect in the signal ratio, with a control signal flat, not every such curve was filed as active; the % refers to the signal ratio;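 for max response: cells co-treated with a PPAR-delta agonist as stimulator during compound exposure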); details: HEK293T PPARd-UAS-bla, beta-lactamase FRET ratio, 18 h; 460 nm channel
# Procedure, shortened: (§1)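 Antagonist-mode beta-lactamase reporter (GeneBLAzer PPAR-delta-UAS-bla) in HEK293T cells, 2% charcoal/dextran FBS, 4000 cells/well. Compound titrations, 18 h at 37 C; CCF4 ratio read, IC50 and efficacy from Hill fits.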
# [8] = biological target: Peroxisome proliferator-activated receptor delta (Homo sapiens) (UniProt Q03181); test: as above
# Sequence of Peroxisome proliferator-activated receptor delta (Homo sapiens) (Q03181 whole entry, looked up): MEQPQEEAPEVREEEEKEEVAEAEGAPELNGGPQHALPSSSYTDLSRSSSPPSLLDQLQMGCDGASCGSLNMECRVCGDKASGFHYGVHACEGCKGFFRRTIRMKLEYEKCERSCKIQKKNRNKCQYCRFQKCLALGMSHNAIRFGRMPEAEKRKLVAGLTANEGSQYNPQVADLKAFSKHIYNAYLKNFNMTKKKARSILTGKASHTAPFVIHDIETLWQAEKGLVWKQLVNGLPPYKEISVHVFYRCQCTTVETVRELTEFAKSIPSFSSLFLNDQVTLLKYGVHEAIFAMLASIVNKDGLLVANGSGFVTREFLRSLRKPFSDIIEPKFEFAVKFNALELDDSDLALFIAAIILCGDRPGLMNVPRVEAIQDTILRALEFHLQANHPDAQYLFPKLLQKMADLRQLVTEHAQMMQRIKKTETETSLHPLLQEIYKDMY
# Procedure, shortened: as §1
# [9] = qHTS assay for small molecule agonists of retinoid X receptor alpha signaling (AID 588544); details: HEK293T RXRa-UAS-bla, beta-lactamase reporter, 18 h; 530 nm emission
# [10] = biological target: Estrogen receptor (Homo sapiens) (UniProt P03372); test: qHTS assay for small molecule antagonists of estrogen receptor alpha signaling (AID 588513; active = well fitted curve in the direction sought with a large enough effect in the signal ratio, with a control signal flat, not every such curve was filed as active; the % refers to the signal ratio)
# Sequence of Estrogen receptor (Homo sapiens) (P03372 whole entry, looked up): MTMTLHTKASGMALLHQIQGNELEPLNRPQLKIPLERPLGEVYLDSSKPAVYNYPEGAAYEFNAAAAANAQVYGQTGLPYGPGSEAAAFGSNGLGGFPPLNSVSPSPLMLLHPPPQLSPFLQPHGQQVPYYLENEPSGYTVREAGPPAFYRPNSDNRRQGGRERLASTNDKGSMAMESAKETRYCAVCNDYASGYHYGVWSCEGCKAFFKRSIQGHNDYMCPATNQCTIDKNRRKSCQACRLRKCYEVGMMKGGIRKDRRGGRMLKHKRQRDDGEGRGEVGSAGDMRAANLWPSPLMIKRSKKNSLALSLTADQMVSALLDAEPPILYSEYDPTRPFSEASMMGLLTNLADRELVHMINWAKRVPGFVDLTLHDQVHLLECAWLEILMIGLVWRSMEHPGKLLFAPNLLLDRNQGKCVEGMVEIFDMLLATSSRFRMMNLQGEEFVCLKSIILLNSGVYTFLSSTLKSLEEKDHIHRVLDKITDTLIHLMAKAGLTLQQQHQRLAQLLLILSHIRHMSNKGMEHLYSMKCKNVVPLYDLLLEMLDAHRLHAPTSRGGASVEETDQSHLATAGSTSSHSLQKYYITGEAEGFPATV
# Procedure, shortened: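 Beta-lactamase reporter, antagonist mode, HEK 293 GripTite cells; 0.5nM E2 stimulus, 18 h, 37 C; CCF4 dye 2 h RT; fluorescence. IC50 and efficacy from Hill fits, normalized to E2 and DMSO.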
# [11] = biological target: Estrogen receptor (Homo sapiens) (UniProt P03372); test: qHTS assay for small molecule agonists of estrogen receptor alpha signaling (AID 588514; calls by dose curve; note: nearly all actives have a fitted effect of over 70% in size)
# Procedure, shortened: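 Cells were plated at 5000/well, incubated 4 hrs at 37 C, dosed with compound titration series, incubated 18 hrs at 37 C, loaded with CCF4 dye for 2 hrs at RT, then fluorescence was read.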
# [12] = biological target: Peroxisome proliferator-activated receptor gamma (Homo sapiens) (UniProt P37231); test: qHTS assay for small molecule agonists of peroxisome proliferator-activated receptor gamma signaling (AID 588536; active = well fitted curve in the direction sought with a large enough effect in the signal ratio, with a control signal flat, not every such curve was filed as active; the % refers to the signal ratio)
# Sequence of Peroxisome proliferator-activated receptor gamma (Homo sapiens) (P37231 whole entry, looked up): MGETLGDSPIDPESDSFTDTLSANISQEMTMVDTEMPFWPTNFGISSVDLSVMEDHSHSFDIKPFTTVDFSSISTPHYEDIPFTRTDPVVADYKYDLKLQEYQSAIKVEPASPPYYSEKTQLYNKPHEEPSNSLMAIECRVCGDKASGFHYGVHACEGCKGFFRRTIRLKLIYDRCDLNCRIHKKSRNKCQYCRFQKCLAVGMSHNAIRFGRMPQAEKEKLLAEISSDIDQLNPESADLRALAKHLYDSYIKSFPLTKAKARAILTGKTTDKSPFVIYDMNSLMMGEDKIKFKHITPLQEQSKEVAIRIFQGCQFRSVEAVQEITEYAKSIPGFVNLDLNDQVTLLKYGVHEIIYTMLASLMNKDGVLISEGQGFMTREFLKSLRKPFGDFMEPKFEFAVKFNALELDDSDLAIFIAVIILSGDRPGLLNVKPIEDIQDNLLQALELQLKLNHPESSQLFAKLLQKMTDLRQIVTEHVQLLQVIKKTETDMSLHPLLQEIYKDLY
# Procedure, shortened: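 GeneBLAzer PPAR-gamma-UAS-bla HEK293 cells in 1% charcoal/dextran-treated FBS medium were treated 16 h at 37 C with compounds. Beta-lactamase activity was read by CCF4 ratio (460/530 nm). Response was normalized to 2 uM rosiglitazone (100%) and DMSO, then Hill-fitted for EC50 and efficacy.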
# [13] = biological target: Peroxisome proliferator-activated receptor gamma (Homo sapiens) (UniProt P37231); test: qHTS assay for small molecule antagonists of peroxisome proliferator-activated receptor gamma signaling (AID 588537; active = well fitted inhibition curve with a large enough effect in the signal ratio, with a control signal flat, not every such curve was filed as active; the % refers to the signal ratio; note: potency is the fitted concentration of half-maximal effect)
# Procedure, shortened: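 PPARγ-UAS-bla HEK293 cells (3000/well) in 1% charcoal/dextran-stripped FBS are treated with compound, then stimulated with 50 nM rosiglitazone for 16 h at 37 °C. Read-out is CCF4 β-lactamase fluorescence after 2 h at RT. IC50 comes from Hill fits normalised to rosiglitazone and DMSO.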
# [14] = biological target: Androgen receptor (Homo sapiens) (UniProt P10275); test: qHTS assay for small molecule agonists of androgen receptor signaling (AID 588515; active = well fitted curve in the direction sought with a large enough effect in the signal ratio, with a control signal flat; the % refers to the signal ratio); details: AR-UAS-bla HEK293, beta-lactamase ratio, agonist 16 h; stronger effect = higher value
# Sequence of Androgen receptor (Homo sapiens) (P10275 whole entry, looked up): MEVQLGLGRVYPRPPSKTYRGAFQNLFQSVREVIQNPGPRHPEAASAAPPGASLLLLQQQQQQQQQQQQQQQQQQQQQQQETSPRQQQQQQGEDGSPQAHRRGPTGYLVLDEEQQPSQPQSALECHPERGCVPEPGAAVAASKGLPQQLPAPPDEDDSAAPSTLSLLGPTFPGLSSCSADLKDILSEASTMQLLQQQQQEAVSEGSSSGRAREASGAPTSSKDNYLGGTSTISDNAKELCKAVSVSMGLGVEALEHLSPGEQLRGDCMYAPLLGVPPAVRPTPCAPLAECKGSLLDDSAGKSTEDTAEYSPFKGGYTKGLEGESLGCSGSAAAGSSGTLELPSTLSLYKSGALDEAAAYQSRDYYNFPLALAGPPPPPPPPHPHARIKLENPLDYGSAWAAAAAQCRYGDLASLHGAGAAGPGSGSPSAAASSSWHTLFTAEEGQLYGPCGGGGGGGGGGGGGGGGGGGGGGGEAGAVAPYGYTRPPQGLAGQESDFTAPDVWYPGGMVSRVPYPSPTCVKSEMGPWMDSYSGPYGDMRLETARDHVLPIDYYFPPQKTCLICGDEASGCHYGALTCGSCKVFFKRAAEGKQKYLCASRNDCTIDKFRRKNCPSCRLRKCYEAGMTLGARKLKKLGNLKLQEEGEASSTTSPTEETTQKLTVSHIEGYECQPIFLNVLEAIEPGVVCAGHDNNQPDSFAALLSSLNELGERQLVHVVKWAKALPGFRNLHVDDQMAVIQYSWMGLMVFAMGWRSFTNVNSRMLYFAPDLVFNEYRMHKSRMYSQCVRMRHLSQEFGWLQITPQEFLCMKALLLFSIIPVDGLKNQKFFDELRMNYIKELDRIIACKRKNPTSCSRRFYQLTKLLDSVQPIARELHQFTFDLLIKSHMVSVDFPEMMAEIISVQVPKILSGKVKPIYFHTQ
# Procedure, shortened: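 EC50 and efficacy came from Hill fits of titrations (up to 92 uM) normalized to 30 nM R1881 as 100% and DMSO as 0%. Compound exposure was 16 h at 37 C on AR-UAS-bla HEK293 cells, with a 405/460/530 nm CCF4 fluorescence read.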
# [15] = biological target: Androgen receptor (Homo sapiens) (UniProt P10275); test: qHTS assay for small molecule antagonists of androgen receptor signaling (AID 588516; active = well fitted curve in the direction sought with a large enough effect in the signal ratio, with a control signal flat, not every such curve was filed as active; the % refers to the signal ratio)
# Procedure, shortened: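 HEK293 AR-UAS-bla cells, 10% dialyzed FBS medium; cpd titration + R1881 10 nM final, 16 h 37 C; CCF4 2 h RT; FRET ratio; IC50/efficacy via Hill fit.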
compound,measurement,setting,value
Nc1nc(Cl)nc2c1ncn2[C@H]1C[C@H](O)[C@@H](CO)O1,Potency,[1],inactive
same,outcome,[2],inactive
same,activation,[3],-6.36% (inactive)
same,outcome,[4],inactive
same,outcome,[5],inactive
CNC[C@@H](O)[C@@H](O)[C@H](O)[C@H](O)CO,Potency,[1],inactive
COc1c2occc2cc2ccc(=O)oc12,Potency,[1],inactive
same,outcome,[6],inactive
same,outcome,[2],inactive
same,activation,[3],1.93% (inactive) and -3.63% (inactive)
same,outcome,[4],inactive
same,max response,[7],59.3%
same,outcome,[8],inactive
same,outcome,[5],inactive
same,max response,[9],-1.38%
O=C(NC(Cc1cc(=O)[nH]c2ccccc12)C(=O)O)c1ccc(Cl)cc1 (configuration not stated),Potency,[1],inactive
CC(S)C(=O)NCC(=O)O (configuration not stated),Potency,[1],inactive
CS(=O)(=O)OCCCCOS(C)(=O)=O,Potency,[1],inactive
same,outcome,[10],inactive
same,outcome,[11],inactive
same,max response,[7],-16.8% and 23.8% and -11.6%
same,outcome,[8],inactive
same,outcome,[12],inactive
same,Potency,[13],inactive
same,outcome,[5],inactive
same,max response,[9],-9.47% and 11.7%
Cc1cc(=O)oc2cc(O)ccc12,Potency,[1],inactive
O=C(NCCO[N+](=O)[O-])c1cccnc1,Potency,[1],inactive
same,outcome,[6],inactive
Cc1ccc(C)c(OCCCC(C)(C)C(=O)O)c1,Potency,[1],inactive
same,outcome,[10],inactive
same,outcome,[11],inactive
same,activation,[14],4.9% (inactive) and 2.29% (inactive)
same,outcome,[15],inactive
same,outcome,[2],inactive
same,max response,[7],34%
same,outcome,[8],inactive
same,max response,[9],26.9% and -2.09%
N[C@@H](Cc1cc(I)c(Oc2cc(I)c(O)c(I)c2)c(I)c1)C(=O)O,activation,[3],-13.7% (inactive)
same,outcome,[12],inactive
same,Potency,[13],39.8 µM (active)
same,outcome,[5],inactive
same,max response,[9],-7.79%
O=C(OC1C[C@H]2CC[C@@H](C1)[N+]21CCCC1)C(O)(c1ccccc1)c1ccccc1 (some centres not stated),Potency,[1],inactive
COC1=C(OC)C(=O)C(CCCCCCCCCCO)=C(C)C1=O,Potency,[1],inactive
NS(=O)(=O)c1cc(C(=O)O)c(NCc2ccco2)cc1Cl,Potency,[1],inactive
same,outcome,[10],inactive
same,outcome,[11],inactive
same,max response,[7],-4.16% and 9.44%
same,outcome,[8],inactive
same,outcome,[12],inactive
same,Potency,[13],inactive
same,outcome,[5],inactive
O=C(CS(=O)Cc1ccco1)NCC=CCOc1cc(CN2CCCCC2)ccn1 (configuration not stated),Potency,[1],inactive
Cc1nc2n(c(=O)c1CCN1CCC(c3noc4cc(F)ccc34)CC1)CCCC2,Potency,[1],inactive
Cn1c(NCCN(CCO)CCCc2ccc([N+](=O)[O-])cc2)cc(=O)n(C)c1=O,Potency,[1],inactive
CC(C)(S)[C@@H](N)C(=O)O,Potency,[1],inactive
CCN(CC)CCOc1ccc(Cc2ccccc2)cc1,Potency,[1],inactive
same,outcome,[6],inactive
Cc1cc2cc3c(C)cc(=O)oc3c(C)c2o1,Potency,[1],inactive
CCCCC(CC)COC(=O)C(C#N)=C(c1ccccc1)c1ccccc1 (configuration not stated),activation,[3],-1.93% (inactive)
same,max response,[7],-3.97%
same,outcome,[8],inactive
same,outcome,[5],inactive
O=C(O)c1cc(=O)c2c(OCC(O)COc3cccc4oc(C(=O)O)cc(=O)c34)cccc2o1,Potency,[1],inactive
C[C@H](Cn1cnc2c(N)ncnc21)OCP(=O)(O)O,Potency,[1],inactive
Nc1ccc(S(N)(=O)=O)cc1,Potency,[1],inactive
same,activation,[3],9.11% (inactive)
same,outcome,[4],inactive
same,max response,[9],-11.9%
COc1cc(OC)c(C(=O)CCCN2CCCC2)c(OC)c1,Potency,[1],inactive
same,activation,[14],8.09% (inactive)
same,outcome,[15],inactive
same,activation,[3],4.51% (inactive)
same,outcome,[4],inactive
same,max response,[7],15.9%
same,outcome,[8],inactive
same,outcome,[12],inactive
same,Potency,[13],inactive
same,outcome,[5],inactive
same,max response,[9],3.94%
CCCCCCCCOc1ccccc1C(=O)Nc1ccc(C(=O)OCC[N+](C)(CC)CC)cc1,Potency,[1],79.4 µM (active)
